Measurements published in PubChem BioAssay (NCATS).
Inconclusive results are not listed. Active and inactive are the calls of the source. Unless noted, calls come from the whole dose curve.

Key:
[1] = qHTS for Inhibitors of the Functional Ribonucleoprotein Complex (vRNP) of Lassa (LASV) Arenavirus: LASV Primary Screen - GLuc reporter signal (AID 1347082; calls by dose curve; tested in HEK293 reporter line; note: nearly all actives have a fitted effect of over 60% in size; for activity change, negative = inhibition: series mostly up to about 57 µM)
[2] = qHTS for Inhibitors of the Functional Ribonucleoprotein Complex (vRNP) of Lassa (LASV) Arenavirus: Viability assay - alamar blue signal for LASV Primary Screen (AID 1347083; calls by dose curve; tested in HEK293 reporter line; note: nearly all actives have a fitted effect of over 80% in size; for activity change, negative = reduced viability: series mostly up to about 57 µM)
[3] = qHTS for Inhibitors of the Functional Ribonucleoprotein Complex (vRNP) of Lymphocytic Choriomeningitis Arenaviruses (LCMV): Viability assay - alamar blue signal for LCMV Primary Screen (AID 1347085; calls by dose curve; tested in HEK293 reporter line; note: nearly all actives have a fitted effect of over 80% in size; for activity change, negative = lower viability: series mostly up to about 57 µM)
[4] = target: Nucleoprotein (Lymphocytic choriomeningitis virus (strain Armstrong)) (UniProt P09992); test: qHTS for Inhibitors of the Functional Ribonucleoprotein Complex (vRNP) of Lymphocytic Choriomeningitis Arenaviruses (LCMV): LCMV Primary Screen - GLuc reporter signal (AID 1347086); note: nearly all actives have a fitted effect of over 70% in size; for activity change, negative = inhibition: series mostly up to about 57 µM
Sequence of Nucleoprotein (Lymphocytic choriomeningitis virus (strain Armstrong)) (P09992 whole entry, looked up): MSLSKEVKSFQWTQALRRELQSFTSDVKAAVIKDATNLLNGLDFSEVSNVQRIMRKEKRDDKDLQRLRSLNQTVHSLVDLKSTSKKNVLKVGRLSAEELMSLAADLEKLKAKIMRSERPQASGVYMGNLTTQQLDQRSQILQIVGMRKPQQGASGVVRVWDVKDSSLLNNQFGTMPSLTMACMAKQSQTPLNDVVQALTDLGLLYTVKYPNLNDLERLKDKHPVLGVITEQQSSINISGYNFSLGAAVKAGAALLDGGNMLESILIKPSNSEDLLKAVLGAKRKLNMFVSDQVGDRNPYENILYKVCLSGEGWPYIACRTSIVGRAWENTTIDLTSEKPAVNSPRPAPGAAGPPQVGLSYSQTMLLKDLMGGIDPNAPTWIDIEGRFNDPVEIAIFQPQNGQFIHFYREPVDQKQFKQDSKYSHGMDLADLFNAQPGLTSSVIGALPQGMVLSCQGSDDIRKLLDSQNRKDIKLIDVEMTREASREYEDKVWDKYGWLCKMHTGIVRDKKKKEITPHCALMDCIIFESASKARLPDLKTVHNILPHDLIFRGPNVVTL
% is set by controls: 0 for no effect and ±100 for the full control effect; potency is the fitted concentration of half-maximal effect.

C[C@@]12CC[C@H]3OC(=O)C=C3C1CC[C@@]13CC(CCC12)[C@](CO)(O[C@H]1O[C@H](CO)[C@@H](O)[C@H](O)[C@H]1O)C3 (stereo not given in full)
inactive: Potency [1] | Potency [2] | Potency [3] | Potency [4]

CC1=CC2=C(C=O)C(=O)C(C)(O)C(O)C2=CO1 (stereo not given)
inactive: Potency [1] | Potency [2] | Potency [3] | Potency [4]

Nc1nc(=O)n([C@H]2CSC(CO)O2)cc1F (stereo not given in full)
inactive: Potency [1] | Potency [2] | Potency [3] | Potency [4]

CC(=O)O[C@H]1C2[C@@H](OC(=O)Cc3ccccc3)[C@@H](C)C[C@]2(OC(C)=O)C(=O)/C(C)=C/[C@@H]2[C@H](CC[C@@]13CO3)C2(C)C (stereo not given in full)
inactive: Potency [1] | Potency [2] | Potency [3] | Potency [4]

COc1c2c(nc3occc13)C(CC=C(C)C)(OC)C(O)CC2 (stereo not given)
inactive: Potency [1] | Potency [2] | Potency [3] | Potency [4]

COc1c2c(nc3ccccc13)OC(C(C)(O)COC(C)=O)C2 (stereo not given)
inactive: Potency [1] | Potency [2] | Potency [3] | Potency [4]

C=C(CC1CC(O)[C@]2(C)OC3CC4OC5C[C@]6(C)O[C@]7(C)CCC8OC9C[C@]%10(C)OC%11C(C)=CC(=O)OC%11CC%10OC9C[C@@H](C)C8OC7CC6O[C@]5(C)C/C=C\C4OC3CC2O1)C(=O)O (stereo not given in full)
inactive: Potency [1] | Potency [2] | Potency [3] | Potency [4]

CC[C@H]1O[C@]2(CC[C@@H]1C)C[C@@H]1C[C@@H](C/C=C(\C)C[C@@H](C)/C=C/C=C3\CO[C@@H]4[C@H](O)C(C)=C[C@@H](C(=O)O1)[C@]34O)O2
inactive: Potency [1] | Potency [2] | Potency [3] | Potency [4]

O=C1C=CC[C@H](/C=C/C[C@@H](O)C[C@H](O)CCc2ccccc2)O1
inactive: Potency [1] | Potency [2] | Potency [3] | Potency [4]

CCCC(=O)OCC
inactive: Potency [1] | Potency [2] | Potency [3] | Potency [4]

OCCNC1CCCc2c1[nH]c1ccc(-c3ccccc3)cc21 (stereo not given)
inactive: Potency [1] | Potency [2] | Potency [3] | Potency [4]

O=C(O)[C@H](O)[C@@H](O)C(=O)O
inactive: Potency [1] | Potency [2] | Potency [3] | Potency [4]

O=C1NC2C(=CC(O)C(O)C2O)c2cc3c(c(O)c21)OCO3 (stereo not given)
inactive: Potency [1] | Potency [2] | Potency [3] | Potency [4]

CN(C)c1ccc(/C=C2\C(=O)Nc3ccccc32)cc1
inactive: Potency [1] | Potency [2] | Potency [3] | Potency [4]

OC(CC(O)c1ccccc1)c1ccccc1 (stereo not given)
inactive: Potency [1] | Potency [2] | Potency [3] | Potency [4]

CS(=O)(=O)N1CCN(Cc2cc3nc(-c4cccc5[nH]ncc45)nc(N4CCOCC4)c3s2)CC1
active: Potency [1] 1720 nM | Potency [2] 968 nM | Potency [3] 1220 nM | Potency [4] 1370 nM

COc1cc2c(cc1O)[C@@H]1Cc3cc(O)c(OC)cc3[C@H](C2)N1C
inactive: Potency [1] | Potency [2] | Potency [3] | Potency [4]

CC(=O)CCc1ccc(O)cc1
inactive: Potency [1] | Potency [2] | Potency [3] | Potency [4]

Cc1cc(CS(=O)(=O)c2ccccc2)cc(OCc2ccc(CN3CCC[C@H]3CO)cc2)c1
inactive: Potency [1] | Potency [2] | Potency [3] | Potency [4]

CC(=O)OCC1=C(C(=O)O)N2C(=O)[C@@H](NC(=O)Cc3ccccc3)[C@H]2SC1
inactive: Potency [1] | Potency [2] | Potency [3] | Potency [4]

NC(=O)c1ncn([C@@H]2O[C@H](CO)[C@@H](O)[C@@H]2O)c1O
inactive: Potency [1] | Potency [2] | Potency [3] | Potency [4]

OCCc1c[nH]c2ccccc12
inactive: Potency [1] | Potency [2] | Potency [3] | Potency [4]

C[C@H]1CCC2[C@](C)(CO)[C@@H](O)CC[C@]2(C)[C@@]12CCC(CO)(CCO)O2 (stereo not given in full)
inactive: Potency [1] | Potency [2] | Potency [3] | Potency [4]

C=C(C)[C@@H]1CCC2=CCC[C@@H](C)[C@]2(C)C1
inactive: Potency [1] | Potency [2] | Potency [3] | Potency [4]

C[C@@H](Cc1cc2c(c(C(N)=O)c1)N(CCCO)CC2)NCCOc1ccccc1OCC(F)(F)F
inactive: Potency [1] | Potency [2] | Potency [3] | Potency [4]

COc1cc2cc(Oc3ccc4ccc(=O)oc4c3)c(=O)oc2cc1OC1OC(COC(=O)CC(C)(O)CC(=O)O)C(O)C(O)C1O (stereo not given)
inactive: Potency [1] | Potency [2] | Potency [3] | Potency [4]

C/C(=C/CCC(C)(O)C1CC[C@@]2(C)[C@@H]3CC=C4[C@@H](CC[C@H](O[C@H]5O[C@@H](CO)[C@H](O)[C@@H](O)[C@@H]5O)C4(C)C)[C@]3(C)C(=O)C[C@]12C)CO[C@@H]1O[C@H](CO)[C@@H](O)[C@H](O)[C@H]1O (stereo not given in full)
inactive: Potency [1] | Potency [2] | Potency [3] | Potency [4]

CC(C)(O[C@@H]1O[C@H](CO)[C@@H](O)[C@H](O)[C@H]1O)[C@H]1Cc2cc3ccc(=O)oc3cc2O1
inactive: Potency [1] | Potency [2] | Potency [3] | Potency [4]

C[C@@H]1C(=O)CC2C(C)(C)CCC[C@]2(C)[C@@]1(O)CCc1ccoc1 (stereo not given in full)
inactive: Potency [1] | Potency [2] | Potency [3] | Potency [4]

CO[C@H]1C=CO[C@@]2(C)Oc3c(C)c(O)c4c(O)c(c5c(c4c3C2=O)NC2(CCN(CC(C)C)CC2)N=5)=NC(=O)C(C)=CC=C[C@H](C)[C@H](O)[C@@H](C)[C@@H](O)[C@@H](C)[C@H](OC(C)=O)[C@H]1C
inactive: Potency [1] | Potency [2] | Potency [3] | Potency [4]

O=C/C=C/c1ccc(O)cc1
inactive: Potency [1] | Potency [2] | Potency [3] | Potency [4]

COc1cc2c(O)c3c(c(-c4ccc5c(c4)OCO5)c2cc1OC)C(=O)OC3
inactive: Potency [1] | Potency [2] | Potency [3] | Potency [4]

CCCCCOC(=O)CCC
inactive: Potency [1] | Potency [2] | Potency [3] | Potency [4]

COc1ccc(CNC(=S)NCc2ccc(OC)cc2)cc1
inactive: Potency [1] | Potency [2] | Potency [3] | Potency [4]

CC(C)=CC(=O)O
inactive: Potency [1] | Potency [2] | Potency [3] | Potency [4]

COc1ccc2ccc(=O)oc2c1CC(=O)C(C)C
inactive: Potency [1] | Potency [2] | Potency [3] | Potency [4]

O=C1CCCCCCCCCCCCCCCO1
inactive: Potency [1] | Potency [2] | Potency [3] | Potency [4]

Cc1cc(-c2nnc3n2CCCCC3)c(C)n1-c1ccccc1
inactive: Potency [1] | Potency [2] | Potency [3] | Potency [4]

CC(C)CC(=O)[C@@H](O)Cc1ccc(O)cc1
inactive: Potency [1] | Potency [2] | Potency [3] | Potency [4]

CC(=O)OC1[C@H](Oc2c(O)c(C)c3c4c2[C@@H](C)CC[C@@H]4[C@@H](C)C[C@@H]3C=C(C)C)OC[C@@H](O)[C@@H]1O (stereo not given in full)
inactive: Potency [1] | Potency [2] | Potency [3] | Potency [4]

C[C@@H](O)CCC[C@H](O)/C=C/[C@@H]1[C@@H](C/C=C\CCCC(=O)O)[C@@H](O)C[C@H]1O
inactive: activity change, negative = inhibition [1] -12.1% [at 0.757 µM] | activity change, negative = reduced viability [2] -24.9% [at 0.757 µM] | activity change, negative = lower viability [3] -64.4% [at 0.757 µM] | activity change, negative = inhibition [4] -26.1% [at 0.757 µM]

O=C(O)Cc1ccc(O)cc1
inactive: Potency [1] | Potency [2] | Potency [3] | Potency [4]

CCCCOC(=O)C(=O)OCCCC
inactive: Potency [1] | Potency [2] | Potency [3] | Potency [4]

COc1cc2c3c(c1OC)-c1cc(O)ccc1CC3NCC2 (stereo not given)
inactive: Potency [1] | Potency [2] | Potency [3] | Potency [4]

O=C[C@H](O)[C@@H](O)[C@H](O[C@H]1O[C@H](CO)[C@@H](O[C@H]2O[C@H](CO)[C@@H](O)[C@H](O)[C@H]2O)[C@H](O)[C@H]1O)[C@H](O)CO
inactive: Potency [1] | Potency [2] | Potency [3] | Potency [4]

O=C(O)C=C(Br)Br
inactive: Potency [1] | Potency [2] | Potency [3] | Potency [4]

CC(=O)OCC=C(C)C
inactive: Potency [1] | Potency [2] | Potency [3] | Potency [4]

CC1(C)CCC[C@@](C)([C@H]2CC[C@]3(C)[C@@H]2[C@H](O)C[C@@H]2[C@@]4(C)CC[C@H](O)C(C)(C)[C@@H]4CC[C@]23C)O1
inactive: Potency [1] | Potency [2] | Potency [3] | Potency [4]

CC(C)=CCCC(C)CC=O (stereo not given)
inactive: Potency [1] | Potency [2] | Potency [3] | Potency [4]

O=c1ccc2cc3ccoc3c(O)c2o1
inactive: Potency [1] | Potency [2] | Potency [3] | Potency [4]

CC1(C)C[C@H]2C3=CCC4[C@@]5(C)CC[C@H](O)[C@](C)(CO)C5CC[C@@]4(C)[C@]3(C)C[C@@H](O)[C@@]2(CO)[C@@H](O)[C@@H]1O (stereo not given in full)
inactive: Potency [1] | Potency [2] | Potency [3] | Potency [4]

CC1=C(O)C(=O)CO1
inactive: Potency [1] | Potency [2] | Potency [3] | Potency [4]

N#CC(=C(N)Sc1ccc(N)cc1)c1ccccc1C(F)(F)F
inactive: Potency [1] | Potency [2] | Potency [3] | Potency [4]

O=c1[nH]c(O)c(/C=C2\C=Nc3ccccc32)[nH]1
inactive: Potency [1] | Potency [2] | Potency [3] | Potency [4]

Cc1cc(=O)oc2cc3c(cc12)OCO3
inactive: Potency [1] | Potency [2] | Potency [3] | Potency [4]

COc1ccc2[nH]cc(CCO)c2c1
inactive: Potency [1] | Potency [2] | Potency [3] | Potency [4]

COc1cc(O)cc2c1[C@@H]1Oc3c(ccc(O)c3CC=C(C)C)[C@@H]1CO2
inactive: Potency [1] | Potency [2] | Potency [3] | Potency [4]

COC(=O)c1cc(O)cc(OC)c1C(=O)c1c(O)cc(C)cc1O
inactive: Potency [1] | Potency [2] | Potency [3] | Potency [4]

O=C1O[C@@H](c2ccc(O)cc2)Cc2cccc(O)c21
inactive: Potency [1] | Potency [2] | Potency [3] | Potency [4]

C=CC(C)(CCC=C(C)C)OC(=O)CC(C)C (stereo not given)
inactive: Potency [1] | Potency [2] | Potency [3] | Potency [4]
